# PubChem BioAssay (NCATS)
# Inconclusive results are not listed. Calls of active or inactive are those of the source. Calls come from the whole dose curve; as a rule, active = well fitted cell-killing curve with a large enough effect; inconclusive = small, poorly fitted or top-dose-only effect; inactive = flat fitted curve, though single readings scatter.
# Experiment: MultiTox-Fluor Cytotoxicity Assay - LYMP1-001 - Live Cells (AID 947)
# Settings: LYMP1-001 lymphoblastoid cells, live-cell protease fluorescence viability; series mostly up to 92.2 µM
# Description: NIH Chemical Genomics Center [NCGC]
# NIH Molecular Libraries Screening Centers Network [MLSCN]
# National Institutes of Environmental Health Sciences [NIEHS]
# National Toxicology Program [NTP]
# We have developed a 1536-well cell-based assay for quantitative high throughput screening (qHTS) against a number of cell lines to determine in vitro cytotoxicity of small molecules. This particular assay uses a human lymphoblastoid cell line (LYMP1-001) purchased from Coriell Institute.
# NCGC Assay Protocol Summary:
# The MultiTox-Fluor Cytotoxicity Assay (Promega) is a homogeneous method to simultaneously measure the relative number of live and dead cells in culture by detecting changes in cell membrane integrity. There are two fluorogenic peptide substrates in the assay reagent. Viable cells are determined when the cell-permeant substrate (GF-AFC) enters the cell and is cleaved by protease from live cells resulting in liberated fluorophore. This live-cell protease activity restricted to viable cells is proportional to cell number. The dead cells are determined by using fluorogenic cell-impermeant peptide substrate (bis-AAF-R110) which cleaved by dead cell proteases leaking from damaged cell membrane.
# Using the MultiTox-Fluor Cytotoxicity Assay, the relative number of live cells was measured in the lymphoblastoid cell line with complete culture medium following compound treatment for 16 hours. The assay was performed in opaque black Kalypsys 1536-well plates. In the screen, tetraoctylammonium bromide was used as positive control. Library compounds were measured for their ability to cause acute toxicity in the cell line, as reflected by a decrease in live cell protease activity, in a concentration-dependent manner. […] AC50 values were determined from concentration-response data modeled with the standard Hill equation.
# qHTS protocol for MultiTox-Fluor Cytotoxicity assay
# [Step] [Parameter] [Value] [Description]
# 1. Reagent; 5 uL; 2500 lymphoblastoid cells/well
# 2. Time; 5 hr; 37 C incubation
# 4. Controls; 23 nL; Tetraoctylammonium bromide 6.4pM to 92 uM
# 5. Time; 16 hr; 37 C incubation
# 6. Reagent; 5 uL; MuliTox-Fluor Assay reagent
# 7. Time; 60 min; Room Temperature
# 8. Detection; live-cell fluorescence (Ex/Em=405/510); EnVision plate reader
# Keywords: cell viability, cytotoxicity, lymphoblastoid cell line, fluorescence, NTPHTS, NTPHTS_NCGC, NIEHS, EPA, DSSTox, MLSMR, MLSCN, NIH Roadmap, qHTS, NCGC
row,SMILES,outcome
1,CCC(C)=O,inactive
2,CCCOCC(C)OCC(C)O (stereo not given),inactive
3,O=C(O)c1ccc(Cl)cc1Cl,inactive
4,COc1ccc(N)c(OC)c1,inactive
5,CCc1ccccc1O,inactive
6,C=CC(=O)OCCCC,inactive
7,C=C(C)C(=O)OCC(C)O (stereo not given),inactive
8,CCCCCCC=O,inactive
9,COc1ccc(OC)cc1,inactive
10,Cc1ccccc1C#N,inactive
11,C=C(C)C(=O)OCC(C)C,inactive
12,Cc1ccc2ccccc2c1[N+](=O)[O-],inactive
13,CCNc1ccccc1,inactive
14,Nc1cc(S(=O)(=O)O)ccc1O,inactive
15,O=c1[nH][nH]c(=O)c2cc([N+](=O)[O-])ccc12,inactive
16,O=C(O)CNC(=O)c1ccc(CO)o1,inactive
17,CC(=O)Nc1cccc(N)c1,inactive
18,CCCCC=O,inactive
19,C=CCCCCCCC=C,inactive
20,CC(C)N=C=NC(C)C,inactive

row,SMILES,outcome
1,CCC(C)(C)C(=O)O,inactive
2,CC(C)(C)c1ccc(OCC2CO2)cc1 (stereo not given),inactive
3,O=C(O)c1ccc(Cl)c(Cl)c1,inactive
4,CC(=O)Nc1ccc(C)cc1,inactive
5,Cc1ccccc1C=O,inactive
6,Nc1cc(Cl)c(N)c(Cl)c1,inactive
7,COC(=O)CC#N,inactive
8,Nc1cc(Cl)c([N+](=O)[O-])cc1O,inactive
9,CC(C)Nc1ccccc1,inactive
10,ClCCl,inactive
11,Oc1cccc(Nc2ccccc2)c1,inactive
12,CSc1ccc(C=O)cc1,inactive
13,O=C(O)c1cc(Cl)cc(Cl)c1,inactive
14,O=C1OC(=O)c2c(Br)c(Br)c(Br)c(Br)c21,inactive
15,Cc1c(N)cccc1[N+](=O)[O-],inactive
16,O=Cc1cccc(Br)c1,inactive
17,Cc1cccc(C)c1,inactive
18,O=[N+]([O-])c1cccc(Cl)c1,inactive
19,CCCCCCCCCCCCOCC1CO1 (stereo not given),inactive
20,C=CC(=O)NC(C)C,inactive
